Whole data set: some 33,000 sequences, median “E-score (-0.5 to 0.5)” near -0.013, cut for the highest 2% near 0.3. Only a selection was taken, and the highest values are over-represented in it overall.
target: T1, Msn1 (UniProt P22148); assay: PBM E-score (8-mer binding enrichment) (E-score (-0.5 to 0.5)); higher = stronger / more preferred TF binding; conditions: protein concentration: 200 nM; construct: GST-full length
T1 sequence: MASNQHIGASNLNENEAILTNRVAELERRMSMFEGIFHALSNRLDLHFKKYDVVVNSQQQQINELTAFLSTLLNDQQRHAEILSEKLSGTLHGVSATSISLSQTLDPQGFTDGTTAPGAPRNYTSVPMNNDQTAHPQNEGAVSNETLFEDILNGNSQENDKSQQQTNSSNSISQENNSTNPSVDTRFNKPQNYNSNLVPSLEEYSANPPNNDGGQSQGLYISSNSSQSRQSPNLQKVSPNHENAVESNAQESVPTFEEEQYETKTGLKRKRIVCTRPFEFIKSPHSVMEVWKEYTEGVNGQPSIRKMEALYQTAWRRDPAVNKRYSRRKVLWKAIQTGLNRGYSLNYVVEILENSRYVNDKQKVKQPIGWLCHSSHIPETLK
Procedure: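 Universal 'all 10-mer' protein binding microarrays (Agilent AMADID 015681) probed with GST-tagged S. cerevisiae TFs (full-length or DBD) made by in vitro transcription/translation (PURExpress), about 100-200 nM. Bound TF was detected with fluorescent anti-GST. Each ungapped 8-mer (which stands for itself and its reverse complement) is scored by the PBM enrichment score (E-score), a modified Wilcoxon-Mann-Whitney statistic from -0.5 to +0.5, computed with the Universal PBM Analysis Suite. Scale: above 0.35 generally sequence-specific binding.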

Sequence | PBM E-score
AACATCCC | 0.0693
TCAAATAA | 0.234
GACATGAA | 0.308
ATGTCTCC | 0.302
TAGATTCA | -0.192
GAGTGTCC | 0.232
AAACAAAA | 0.127
GACAGACA | 0.414
ACAATACA | 0.0447
GACAAAGA | 0.404
AGGTCCTC | -0.119
AGATTGCC | -0.0449
TACGGAGA | -0.0508
CTCCGGAC | 0.224
CAGTTGTA | 0.069
GTTGAGGA | -0.00729
TACATTGA | 0.105
GACAAAGC | 0.393
ATTTCGGA | 0.239
GTGACATA | 0.328
AATAATAA | 0.132
CGTGGGAA | -0.0248
ATAGACAC | 0.245

Sequence | PBM E-score
AAGGCCAA | -0.2
AAAGCGAT | 0.00359
CCGAACCC | -0.146
AATGTCAA | 0.3
ATGTACAA | 0.36
GCCCATGA | -0.081
TTATTAAA | 0.29
AAAGTCCT | 0.427
CGCCTGAC | -0.0177
CAGCCTAC | -0.125
GCAGTAGC | -0.289
ATTTGCCG | 0.136
GGACTCAC | -0.116
CCATTTCA | -0.106
TCCGGACA | 0.453
TCTTTCCA | -0.0394
AATGTAAT | 0.193
AAAATTGG | 0.00283
TAGACATA | 0.41
CGTCCCAA | 0.218
TTCCGAAA | 0.0799
AGTCTGAA | 0.029
AGGATGTG | -0.0903

Sequence | PBM E-score
GCTCAACA | -0.0111
ACATGTAG | 0.244
AGCGCAGC | -0.115
AGGTAATC | -0.139
CAGTGTCA | -0.105
ACTTGTAT | 0.145
ACGTGTCC | 0.455
ACGCGCGC | 0.196
ACCTAAGG | -0.14
TGTGCGAA | -0.0498
AACAGCGG | -0.0502
AATGTACA | 0.294
GTACCTGA | 0.149
AATGTCAG | 0.254
TACCCGCA | -0.0605
CAAATGTG | 0.229
CAACAAAC | -0.0143
CCGTGACA | 0.164
AGAGGTCG | -0.105
ATGTCCTG | 0.487
ACCCGGTA | 0.0382
ACATACAC | 0.207
ACAATGGG | 0.196

Sequence | PBM E-score
ACTCTCCG | -0.11
GGTGGACA | 0.325
AAAGACAC | 0.213
GACACGCC | 0.324
AGGCACCC | -0.241
GTTGTCAA | 0.0641
ATCTGTCG | 0.0829
AACGGACA | 0.344
ATTGTGTA | 0.14
CCCTGCTC | -0.172
GTCGAGTA | -0.0563
CTGGAAGC | -0.225
TATAAAAA | 0.318
CCATGTCC | 0.434
AAAACCAG | 0.152
AGGTCCTG | 0.0441
AGGACTAT | -0.131
ACCCCACA | -0.0822
GCTTATAA | -0.0204
ACACACCA | 0.183

Reference: the supplement of paper PMC3334620
